According to the supplement of paper PMC10338343:
± gives the standard deviation. The full ranking holds about 8,200 sequences; the median of “pre-steady-state target cleavage rate” is about 0.024, and the highest 2% start at about 1.3. The list comes from a sample in which the highest values are over-represented; it also holds similar and randomly drawn sequences.

System: MIWI (PIWIL1) piRISC loaded with L1MC piRNA (30 nt)
Test: pre-steady-state target cleavage rate (min^-1); MIWI and MILI are mouse PIWI proteins and EfPiwi is from a freshwater sponge; tags in brackets are library labels; higher = faster piRNA-guided slicing of the target
Settings: guide: L1MC piRNA 5'p-UAACUAAAUACUAUGCAAGCUGUAGGUCCU
Method: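 Cleave-'n-Seq: a library of target RNAs (target site embedded in constant flanks, ACAGCATTCCGCGTTAGTGATATCCG... 5' flank; DNA-blocked outside the site) at 0.1 nM was incubated with 1 nM active mouse MILI or MIWI piRISC (synthetic 5'-monophosphorylated piRNA guide) with or without 500 nM mouse GTSF1 at 33 °C for 1 min to 16 h. Uncleaved targets were sequenced and normalised to non-target controls, and the pooled three trials were fitted to a burst-and-steady-state model to give the pre-steady-state cleavage rate (min^-1; k3 is constrained to at most 1e-4). Sequence is the target site only; target names encode pairing extent (gX:gY) and contiguous / 1-mismatch / 2-mismatch / bulge geometry. Fits with R² ≤ 0 are excluded.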

[1] = auxiliary factor: 500 nM mouse GTSF1
[2] = auxiliary factor: none (no GTSF1)

Sequence	pre-steady-state target cleavage rate [1]	pre-steady-state target cleavage rate [2]
UGGACCAACAGCUAGCAUAGUAUUUAGUUA	1.36 ± 0.059	0.0347 ± 0.0073
AGGACCUUCUGCUUGCAUAGUAUUUAGUUA	1.24 ± 0.042	0.082 ± 0.015
AGGACCUGCAGCUUGCAUAGUAUUUAGUUA	1.38 ± 0.088	0.0689 ± 0.014
AGGAGCUACAGCUAGCAUAGUAUUUAGUUA	1.28 ± 0.076	0.0359 ± 0.0079
UGGACCUACAGGUUGCAAAGUAUUUAGUUA	1.33 ± 0.082	0.02 ± 0.0043
UCGACGAACAGCUUGCAUAGUAUUUAGUAA	0.962 ± 0.062	0.0577 ± 0.013
UCCACCAACAGCUUGGAUAGUAUUUAGUUA	1.36 ± 0.056	0.0553 ± 0.01
UCGACCUACAGCUUGCAUAGUAUUUAGUUU [g2:g28:cont:t1U]	1.75 ± 0.067	0.158 ± 0.033
UCCAGCUACAGCUUGCAUAGUUUUUAGUUA	0.253 ± 0.026	0.0203 ± 0.0032
UCCUGGAACUGCUAGCAUAGUAUUUAGUUA	0.534 ± 0.037	0.00949 ± 0.0035
UCCUGCUACAGUCUUGCAUAGUAUUUAGUUA	0.643 ± 0.033	0.0274 ± 0.005
UCCUGGAUGAGCUUGCAUAGUAUAUACAAA	0.00918 ± 0.0054	
AGGUGGUACAGCUUGCAUAGUAUUUAGAAA	0.19 ± 0.044	0.00559 ± 0.0016
UCCUGGAUGAGCUUGCUUAGAAUUUAGUUA	0.0359 ± 0.0063	0.00574 ± 0.0024
AGGACCUACAGCUUGCGAUAGUAUUUAGUUA	0.108 ± 0.026	
UCCUGGUACAGGCUUGCAUAGUAUUUAGUUA	0.498 ± 0.059	0.0384 ± 0.0089
UCCUCCUACAGCUUGCAUAGUAUUUAGUUA [g2:g26:cont:t1A]	1.32 ± 0.052	0.0816 ± 0.015
UCGAACCUACAGCUUGCAUAGUAUUUAGUUA	1.37 ± 0.046	0.0781 ± 0.016
UGGACCUAUCAGCUUGCAUAGUAUUUAGUUA	1.48 ± 0.086	0.074 ± 0.016
UCGACCAACAGCUUGCUUAGUAUUUAGUUA	1.47 ± 0.05	0.0416 ± 0.0081

Sequence	pre-steady-state target cleavage rate [1]	pre-steady-state target cleavage rate [2]
UGGACCUACAGCUGCAUAGUAUUUAGUUA	1.37 ± 0.11	0.00982 ± 0.0031
UGGACCUAGAGCUUGCAUAGUAUUUAGAAA	0.296 ± 0.034	0.0101 ± 0.0034
ACGACCUACAGCUAGCAUAGUAUUUAGUUA	1.3 ± 0.052	0.0406 ± 0.0091
UCGACCAAGAGCUUGCAUAGUAUUUAGUUA	0.954 ± 0.04	0.0547 ± 0.011
UCCUGGAACAGCUUGCAUAGUAUUCUAGUUA	0.285 ± 0.041	0.0119 ± 0.0031
UGGACGUACAGCUUGCAUAGUAUUUUGUUA	0.75 ± 0.055	0.052 ± 0.009
AGCUCCUACAGCUUGCAUAGUAUUUAGUAA	1.01 ± 0.069	0.0506 ± 0.011
UCCUGGAUGUCCUUGCAUAGUAGUUAGUUA	0.00603 ± 0.0046	0.00268 ± 0.0023
UCGACCUACAGCUGUGCAUAGUAUUUAGUUA	1.42 ± 0.073	0.0386 ± 0.0081
AGGACCUACAGCUUGGAUAGUAUUUAGUUA	1.67 ± 0.052	0.0813 ± 0.013
UCCUGGAUGUCGAUGCAUAGUAUUUAGUGA	0.0103 ± 0.0037	
AGGUCCUACAGCUUGGAUAGUAUUUAGUUA	1.39 ± 0.072	0.079 ± 0.014
AGGACCUACAGCUUGCAUAGUAUUUAGUUG [g2:g30:cont:t1G]	0.455 ± 0.046	0.0773 ± 0.018
AGGAGGUACAGCUUGCAUAGUAUUUAGUAA	0.803 ± 0.079	0.0437 ± 0.0095
UGGACCUACAGCUUGACAUAGUAUUUAGUUA	0.986 ± 0.1	0.00706 ± 0.0031
UCCUGGAACAGCUUGCAUUGUAAUUAGUUA	0.375 ± 0.032	0.018 ± 0.006
UCCUGGAUCAGCUUGCAUAGUAUUUAGUAA	0.96 ± 0.047	0.0287 ± 0.0064
UGGACCUACAGCUUGCAUAGUAUUAAGUAA	0.335 ± 0.037	0.0164 ± 0.0052
AGGACCUACAGCUUGCAUAGUAUAUUAGUUA	1.18 ± 0.097	0.0609 ± 0.015
UGGAGCAACAGCUUGCAUAGUAUUUAGUUA	1.39 ± 0.044	0.0851 ± 0.016

Sequence	pre-steady-state target cleavage rate [1]	pre-steady-state target cleavage rate [2]
UGGACCUACAGCUUGCUAUGUAUUUAGUUA	0.115 ± 0.016	0.00588 ± 0.001
UCCUGCUACAGCUUGCAUAGUAUUUAGUUG [g2:g25:cont:t1G]	0.229 ± 0.019	0.0367 ± 0.0072
UCCUGGUCACAGCUUGCAUAGUAUUUAGUUA	0.818 ± 0.034	0.0939 ± 0.022
UCCUCCUACAGCUUGCUAAGUAUUUAGUAA	0.066 ± 0.012	
UCCUCCAUACAGCUUGCAUAGUAUUUAGUUA	0.364 ± 0.019	0.0335 ± 0.0051
UCCUGGUUCAGCUUGCAUUGUAUUUAGUUA	0.61 ± 0.028	0.0343 ± 0.01
UGGACGAUCAGCUUGCAUAGUAUUUAGUUA	1.47 ± 0.071	0.0852 ± 0.016
UGGACCUACAGAUUGCAUAGUAUUUAGUUA	1.12 ± 0.11	0.042 ± 0.0077
AGGACCAACAGCUUGCAUAGUAUUUAGAUA	0.509 ± 0.045	0.0557 ± 0.011
UCCACCUACUGCUUGCAUACUAUUUAGUUA	0.297 ± 0.026	0.0231 ± 0.0039
UCCUCCUACUGCUAGCAUAGUAUUUAGUUA	0.871 ± 0.033	0.0164 ± 0.0031
UGGACCGUACAGCUUGCAUAGUAUUUAGUUA	1.24 ± 0.06	0.064 ± 0.0096
UCGACCUACAGCUUGCAAAGUAUAUAGUUA	0.855 ± 0.055	0.0157 ± 0.0033
UGGACCUACAGCUUGCAUAGUAUUUCAGUUA	0.468 ± 0.06	0.0318 ± 0.0065
UCGACCUACAGCUCUGCAUAGUAUUUAGUUA	1.32 ± 0.067	0.0476 ± 0.0099
UGGAGGUACAGCUUGCAUAGUAUUUAGUUA	1.35 ± 0.064	0.0828 ± 0.015
AGGACCUACAGCUUACAUAGUAUUUAGUUA	1.28 ± 0.064	0.0655 ± 0.011
AGGACCAACUGCUUGCAUAGUAUUUAGUUA	1.22 ± 0.056	0.0799 ± 0.014
UCGACCAACAGCUUCCAUAGUAUUUAGUUA	0.0723 ± 0.016	0.0035 ± 0.0011
